According to PubChem BioAssay (EPA / NIEHS):
Where “and” joins values, the source holds several entries; their conditions need not be identical. Identical values can stand only once. Results filed as inconclusive are left out. A structure can be active in one record and inactive in another. Calls of active or inactive are those of the source. Rule for the calls: active = hit-call score of the fitted dose curve at least 0.9, where 1 is the maximum; inconclusive = response in the unintended direction; inactive = score below 0.9.

target: Cellular tumor antigen p53 (Homo sapiens) (UniProt P04637); assay: TOX21_p53_BLA_p2_ratio: Tox21 HCT-116 p53 Agonism Beta-lactamase Assay, Ratio, Phase 2 (AID 2283592)
Method in brief: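 In this cell-based reporter format, HCT116 cells were dosed with chemicals delivered from DMSO by 217-fold dilution and incubated 16 h at 37C. Emission at 460 and 530 nm after 2 h CCF4-AM loading provided the ratio, fitted upward versus DMSO.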

Cellular tumor antigen p53 (Homo sapiens), sequence (P04637 whole entry, looked up): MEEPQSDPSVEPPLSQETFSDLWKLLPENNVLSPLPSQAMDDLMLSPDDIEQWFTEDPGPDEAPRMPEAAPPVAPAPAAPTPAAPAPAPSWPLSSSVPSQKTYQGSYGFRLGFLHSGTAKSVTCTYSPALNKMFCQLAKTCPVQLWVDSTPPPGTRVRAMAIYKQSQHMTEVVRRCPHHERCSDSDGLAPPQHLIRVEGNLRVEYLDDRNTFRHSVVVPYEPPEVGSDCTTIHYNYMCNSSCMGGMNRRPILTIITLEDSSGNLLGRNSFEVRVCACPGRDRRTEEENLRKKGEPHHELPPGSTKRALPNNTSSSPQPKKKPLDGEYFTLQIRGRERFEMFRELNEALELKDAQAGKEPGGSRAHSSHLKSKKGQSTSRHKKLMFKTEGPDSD

Row | Structure (SMILES) | AC50 | outcome
1 | Cc1cc(CCN2CCN(c3nsc4ccccc34)CC2)cc2c1NC(=O)CC2(C)C | 71.6 µM (active) | –
2 | CC(=O)CC(C)(C)O | – | inactive
3 | CC(C)(C)CC(C)(C)c1ccc(O)c(-n2nc3ccccc3n2)c1 | – | inactive
4 | Nc1cccc2c(N)cccc12 | – | inactive
5 | CC[C@H](C)[C@@H](C(=O)O)n1sc2ccccc2c1=O | – | inactive
6 | OC1CCC(C2CCCCC2)CC1 (stereo not drawn) | – | inactive
7 | CCCCOCCO | – | inactive
8 | CCCOC(=O)c1ccc(O)cc1 | – | inactive
9 | CCOC(=O)CC(O)(CC(=O)OCC)C(=O)OCC | – | inactive

test system: not listed separately; assay: TOX21_p53_BLA_p3_viability: Viability Assessment in the Tox21 HCT-116 p53 Agonism Beta-lactamase Assay, Phase 3 (AID 2283593);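 note: cells exposed to compound for 16 h before reading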
Method in brief: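 HCT116 cells, 4000/well, dosed 5 h after plating by pin transfer (217-fold dilution from DMSO stock) and incubated 16 h at 37C, 5% CO2. Viability read as ATP luminescence with CellTiter-Glo after 30 min at room temperature.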

Row | Structure (SMILES) | outcome
10 | O=C1OC2(c3ccccc31)c1cc(Br)c(O)c(Br)c1Oc1c2cc(Br)c(O)c1Br | inactive
11 | COC(=O)CCCCC(=O)OC | inactive
12 | OC1CCC(C2CCCCC2)CC1 (stereo not drawn) | inactive
13 | O=[N+]([O-])c1ccc(O)cc1 | inactive
14 | Cc1ccc(S(=O)(=O)O)c(C)c1 | inactive

target: Cellular tumor antigen p53 (Homo sapiens) (UniProt P04637); assay: TOX21_p53_BLA_p3_ratio: Tox21 HCT-116 p53 Agonism Beta-lactamase Assay, Ratio, Phase 3 (AID 2283596)
Method in brief: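 HCT116 p53-bla cells (4000/well) given compound in DMSO (217-fold dilution) after 5 h, incubated 16 h at 37C. CCF4-AM substrate 2 h at room temperature; 460/530 nm emission ratio, gain fitted against DMSO.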

Row | Structure (SMILES) | outcome | AC50
15 | Cc1cc(CCN2CCN(c3nsc4ccccc34)CC2)cc2c1NC(=O)CC2(C)C | inactive | –
16 | c1ccc2c(c1)Cc1ccccc1-2 | inactive | –
17 | COC(=O)CCCCC(=O)OC | inactive | –
18 | CC(=O)NC1(c2cccc(F)c2)CCN(CC[C@@]2(c3ccc(Cl)c(Cl)c3)CN(c3ccccc3)C(=O)CO2)CC1 | – | 71.6 µM (active)
19 | CC(O)CO (stereo not drawn) | inactive | –
20 | CC(O)C(=O)O (stereo not drawn) | inactive | –
21 | CC(=O)CC(C)(C)O | inactive | –
22 | CC(C)(C)c1cc(C(C)(C)C)c(O)c(C(C)(C)C)c1 | inactive | –
23 | CC(C)(C)CC(C)(C)c1ccc(O)c(-n2nc3ccccc3n2)c1 | inactive | –
24 | Nc1cccc2c(N)cccc12 | inactive | –
25 | CCCCCCCCCCCCCC[N+](C)(C)C | inactive | 39.8 µM (active) and 14.6 µM (active)
26 | CC[C@H](C)[C@@H](C(=O)O)n1sc2ccccc2c1=O | inactive | –
27 | OC1CCC(C2CCCCC2)CC1 (stereo not drawn) | inactive | –
28 | O=[N+]([O-])c1ccc(O)cc1 | inactive | –
29 | Cc1ccc(S(=O)(=O)O)c(C)c1 | inactive | –
30 | CCN(CC)CCNc1ccc(CNC=O)c2sc3ccc(OC)cc3c(=O)c12 | – | 18.7 µM (active)
31 | O=C(OCCOCCOC(=O)c1ccccc1)c1ccccc1 | inactive | –
32 | CCC(C)(C)C1CCC(O)CC1 (stereo not drawn) | inactive | –
33 | CCCCCCCCOC(=O)CCCCCCCCC(=O)OCCCCCCCC | inactive | –
34 | CC[C@H](c1ccc(O)cc1)[C@@H](CC)c1ccc(O)cc1 | inactive | 14.4 µM (active)
35 | CCCCCCCCC(=O)O | inactive | –
36 | CCCCOCCO | inactive | –
37 | Cc1cc(C)c(O)c(C)c1 | inactive | –
38 | CCCOC(=O)c1ccc(O)cc1 | inactive | –
39 | c1ccc2c(c1)ccc1ccccc12 | inactive | –
40 | CC(C)(C)c1ccc(O)c(C(C)(C)C)c1 | – | 77.4 µM (active) and 79.4 µM (active)
41 | NC(=O)N1C(=O)C(C(=O)c2cc(Cl)cs2)c2cc(F)c(Cl)cc21 (stereo not drawn) | – | 2.59 µM (active)
